The source made the active and inactive calls.
How the values were obtained:
[1] = target: Albumin (Bos taurus) (UniProt P02769); assay: compounds binding labelled BSA control protein – biochemical, small-molecule microarray, Alexa647 label, 635/667 nm fluorescence, artefact control for SMM control protein annotation, profiling panel (AID 1118); details: BSA-A647 binding, fluorescence 635 nm, higher = more signal;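 also: score merges 667 nm emission intensity and signal-to-noise per printed compound spot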
Sequence of Albumin (Bos taurus) (P02769 whole entry, looked up): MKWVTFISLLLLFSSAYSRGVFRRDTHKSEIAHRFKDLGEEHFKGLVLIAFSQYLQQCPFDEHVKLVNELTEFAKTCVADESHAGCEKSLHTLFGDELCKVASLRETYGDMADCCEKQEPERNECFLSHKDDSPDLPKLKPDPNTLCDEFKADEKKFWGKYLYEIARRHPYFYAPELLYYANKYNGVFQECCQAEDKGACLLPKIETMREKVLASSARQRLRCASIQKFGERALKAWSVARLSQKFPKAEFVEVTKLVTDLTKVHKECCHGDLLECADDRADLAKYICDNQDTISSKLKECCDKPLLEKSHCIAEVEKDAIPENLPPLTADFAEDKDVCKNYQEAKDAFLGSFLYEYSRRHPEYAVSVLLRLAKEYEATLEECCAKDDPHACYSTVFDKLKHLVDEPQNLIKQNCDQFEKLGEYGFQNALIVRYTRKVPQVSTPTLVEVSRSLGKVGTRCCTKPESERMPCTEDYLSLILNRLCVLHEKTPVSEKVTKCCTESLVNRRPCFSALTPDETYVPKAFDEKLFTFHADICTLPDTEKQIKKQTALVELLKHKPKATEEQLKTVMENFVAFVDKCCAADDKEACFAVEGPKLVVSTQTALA

[2] = probe aXIP binding to arrayed compounds – biochemical, NeuroSMM set, 635/667 nm fluorescence, primary screen (AID 1119); details: small-molecule microarray, higher = more signal, called active from +8 up or from −8 down;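 also: probe is the protein aXip251-270 applied at 1 µg/mL to compound-printed slides; binding of probe to printed compounds measured as 667 nm fluorescence plus signal to noise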
[3] = probe aNOTCH3 binding on compound microarray – biochemical, small-molecule microarray, 635/667 nm fluorescence, primary screen (AID 1120); details: higher = more signal;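 also: probe is a biotin-tagged antibody raised against NOTCH3 rather than NOTCH3 protein; score merges spot fluorescence near 667 nm with spot signal to noise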
[4] = probe aNOTCH2 binding on compound microarray – biochemical, small-molecule microarray, 635/667 nm fluorescence, primary screen (AID 1121); details: higher = more signal;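 also: score merges feature fluorescence read at 667 nm with its signal to noise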
[5] = target: Carbonic anhydrase 2 (Homo sapiens) (UniProt P00918); assay: compounds binding carbonic anhydrase 2 – biochemical, small-molecule microarray, Alexa647-labelled CAII, profiling panel (AID 1122); details: CAII-A647 binding fluorescence, higher = more signal
[6] = COS7 lysate on small-molecule microarray, probe aHis, 635 nm (AID 1123); details: COS7 cell lysate, fluorescence, higher = more signal;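 also: z-score combines 667nm fluorescence intensity with signal-to-noise per printed compound spot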
[7] = probe aLAP1 signal on lysate-treated microarray – cell lysate, small-molecule microarray, COS7 lysate, primary screen (AID 1124); details: probe aLAP1, fluorescence, higher = more signal;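 also: lysate comes from COS7 cells expressing LAP1 and is applied at 0.3 µg/mL; score merges spot fluorescence near 667 nm with signal-to-noise over triplicate slides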
[8] = system: Sam68 (KHDRBS1); assay: compounds binding KHDRBS1 protein – biochemical, small-molecule microarray, 635 nm fluorescence, primary screen (AID 1125); details: higher = more signal;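 also: score merges 667 nm channel intensity with signal to noise over triplicate slides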
[9] = system: Chordin-like protein 2 (CHRDL2); assay: compounds binding chordin-like 2 – biochemical, small-molecule microarray, 635 nm fluorescence, primary screen (AID 1126); details: fluorescence 635 nm, higher = more signal;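 also: printed compound slides probed with Chrdl2 protein at 4 µg/mL for 1 h at 4 C; score merges 667 nm emission intensity with signal to noise over three replicate slides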
[10] = target: Concanavalin-A (Canavalia ensiformis) (UniProt P02866); assay: compounds binding concanavalin A lectin – biochemical, small-molecule microarray, Alexa647 label, 635 nm, artefact control for SMM control protein annotation, primary screen (AID 1127); details: ConA-A647 binding fluorescence, higher = more signal;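 also: z combines 667 nm emission intensity with signal-to-noise across three replicate slides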
Sequence of Concanavalin-A (Canavalia ensiformis) (P02866 whole entry, looked up): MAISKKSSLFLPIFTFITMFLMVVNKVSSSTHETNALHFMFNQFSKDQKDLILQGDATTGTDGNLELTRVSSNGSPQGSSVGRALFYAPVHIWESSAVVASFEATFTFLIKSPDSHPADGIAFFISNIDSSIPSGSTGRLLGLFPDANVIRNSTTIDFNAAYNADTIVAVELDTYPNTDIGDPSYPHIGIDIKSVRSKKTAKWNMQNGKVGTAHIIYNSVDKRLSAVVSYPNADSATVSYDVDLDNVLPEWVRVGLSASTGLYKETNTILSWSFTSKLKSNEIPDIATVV

[11] = compounds binding Alexa647 anti-His antibody – biochemical, small-molecule microarray, 635 nm fluorescence, artefact control for SMM control protein annotation, primary screen (AID 1128); details: higher = more signal;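 also: score merges feature fluorescence with signal-to-noise for each printed compound spot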
[12] = system: Human papillomavirus type 1a E7 protein (residues 1-88); assay: HPV1a E7 small-molecule binders, primary screen, biochemical, small-molecule microarray, residues 1-88, 635 nm (AID 1129); details: small-molecule microarray binding, fluorescence 635 nm; higher = more signal
[13] = target: Focal adhesion kinase 1 (Homo sapiens) (UniProt Q05397); assay: PTK2 protein binding on printed compound slides – biochemical, small-molecule microarray, 635/667 nm fluorescence, BSA, DTT, primary screen (AID 1130); details: 635 nm fluorescence, higher = more signal;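 also: composite of spot emission at 667 nm and signal to noise over triplicate slides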
Sequence of Focal adhesion kinase 1 (Homo sapiens) (Q05397 whole entry, looked up): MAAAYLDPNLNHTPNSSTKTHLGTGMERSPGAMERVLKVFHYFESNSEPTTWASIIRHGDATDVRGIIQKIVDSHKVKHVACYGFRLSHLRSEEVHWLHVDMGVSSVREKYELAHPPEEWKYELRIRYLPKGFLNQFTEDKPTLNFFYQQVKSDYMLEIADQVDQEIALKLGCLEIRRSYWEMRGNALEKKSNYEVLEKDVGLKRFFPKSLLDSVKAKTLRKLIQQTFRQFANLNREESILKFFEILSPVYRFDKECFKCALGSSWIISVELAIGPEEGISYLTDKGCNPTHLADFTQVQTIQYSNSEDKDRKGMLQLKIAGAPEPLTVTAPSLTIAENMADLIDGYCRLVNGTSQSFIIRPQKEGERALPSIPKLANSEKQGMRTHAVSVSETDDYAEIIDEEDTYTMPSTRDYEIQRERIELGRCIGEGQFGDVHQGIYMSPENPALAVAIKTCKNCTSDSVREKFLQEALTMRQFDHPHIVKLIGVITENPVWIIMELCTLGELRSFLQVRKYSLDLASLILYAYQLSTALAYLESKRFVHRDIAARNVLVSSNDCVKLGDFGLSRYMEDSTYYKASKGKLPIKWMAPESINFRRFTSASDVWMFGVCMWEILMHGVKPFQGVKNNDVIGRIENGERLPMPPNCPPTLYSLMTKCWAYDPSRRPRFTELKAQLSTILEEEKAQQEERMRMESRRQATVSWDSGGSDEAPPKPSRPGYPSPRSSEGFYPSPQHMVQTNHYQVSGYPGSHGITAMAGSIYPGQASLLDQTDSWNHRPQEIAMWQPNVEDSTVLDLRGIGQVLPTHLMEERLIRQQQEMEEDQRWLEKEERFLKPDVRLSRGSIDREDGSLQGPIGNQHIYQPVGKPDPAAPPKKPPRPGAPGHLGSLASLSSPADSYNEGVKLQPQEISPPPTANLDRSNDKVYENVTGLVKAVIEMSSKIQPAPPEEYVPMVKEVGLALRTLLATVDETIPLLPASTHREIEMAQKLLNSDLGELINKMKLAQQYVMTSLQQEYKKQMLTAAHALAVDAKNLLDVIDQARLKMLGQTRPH

[14] = system: Fibrinogen (Alexa647-labelled); assay: Alexa647-fibrinogen binding to printed small molecules – biochemical, small-molecule microarray, 635/667 nm fluorescence, artefact control for SMM control-protein annotation, profiling panel (AID 1131); details: fibrinogen-A647 binding fluorescence, higher = more signal;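 also: z-score merges 667 nm fluorescence with per-spot signal-to-noise over triplicate slides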
[15] = target: Follistatin (Homo sapiens) (UniProt P19883); assay: FST protein binding to printed compounds – biochemical, small-molecule microarray, 635/667 nm fluorescence, primary screen (AID 1132); details: 635 nm fluorescence, higher = more signal
Sequence of Follistatin (Homo sapiens) (P19883 whole entry, looked up): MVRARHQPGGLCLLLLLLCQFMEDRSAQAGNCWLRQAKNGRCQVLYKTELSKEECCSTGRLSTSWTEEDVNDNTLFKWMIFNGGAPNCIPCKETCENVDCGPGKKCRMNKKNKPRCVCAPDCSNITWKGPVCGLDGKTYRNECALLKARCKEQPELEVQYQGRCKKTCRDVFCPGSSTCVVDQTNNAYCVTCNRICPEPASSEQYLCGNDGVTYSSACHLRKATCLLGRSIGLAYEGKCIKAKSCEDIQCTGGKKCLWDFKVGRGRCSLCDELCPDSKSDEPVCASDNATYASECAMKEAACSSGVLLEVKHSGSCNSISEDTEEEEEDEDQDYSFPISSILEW

[16] = target: Fibroblast growth factor 2 (Homo sapiens) (UniProt P09038); assay: basic fibroblast growth factor binding to printed compounds – biochemical, small-molecule microarray, 635/667 nm fluorescence, primary screen (AID 1133); details: FGF2, fluorescence 635/667, higher = more signal
Sequence of Fibroblast growth factor 2 (Homo sapiens) (P09038 whole entry, looked up): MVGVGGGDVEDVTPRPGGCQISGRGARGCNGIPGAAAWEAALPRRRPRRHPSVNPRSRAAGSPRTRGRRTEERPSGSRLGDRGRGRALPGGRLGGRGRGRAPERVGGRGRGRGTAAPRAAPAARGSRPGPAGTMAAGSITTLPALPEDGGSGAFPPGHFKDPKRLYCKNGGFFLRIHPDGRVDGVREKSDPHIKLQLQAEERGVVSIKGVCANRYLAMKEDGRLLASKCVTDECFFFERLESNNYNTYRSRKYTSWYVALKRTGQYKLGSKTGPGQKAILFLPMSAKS

[17] = JC-1 mitochondrial potential readout, lung cancer cells – cell-based, A549, JC-1 fluorescence, basal, 24 h, 100 nL, profiling panel (AID 1138); details: higher = more signal;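 also: A549 lung adenocarcinoma cells under basal conditions with no added stimulus; test concentration not given here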
[18] = system: Lefty1; assay: Lefty1 protein binding to printed compounds – biochemical, small-molecule microarray, 635/667 nm fluorescence, primary screen (AID 1139); details: fluorescence 635/667, higher = more signal
[19] = system: wheat germ agglutinin (Triticum aestivum), Alexa647-labelled; assay: Alexa647-WGA lectin binding to printed small molecules – biochemical, small-molecule microarray, 635/667 nm fluorescence, artefact control for SMM control-protein annotation, profiling panel (AID 1140); details: WGA-A647 binding, 635 nm fluorescence, higher = more signal;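 also: score merges 667 nm feature emission with signal to noise over triplicate slides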
[20] = target: Luciferin 4-monooxygenase (Photinus pyralis) (UniProt P08659); assay: inhibition of purified Photinus pyralis luciferase – biochemical, luminescence, purified enzyme, 2006 set, primary screen (AID 1141); details: purified firefly luciferase, SteadyGlo luminescence, 30 min; higher = more signal, called active from +8 up or from −8 down;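 also: cell-free assay with purified firefly luciferase at 100 ng per well in PBS; test concentration not given here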
Sequence of Luciferin 4-monooxygenase (Photinus pyralis) (P08659 whole entry, looked up): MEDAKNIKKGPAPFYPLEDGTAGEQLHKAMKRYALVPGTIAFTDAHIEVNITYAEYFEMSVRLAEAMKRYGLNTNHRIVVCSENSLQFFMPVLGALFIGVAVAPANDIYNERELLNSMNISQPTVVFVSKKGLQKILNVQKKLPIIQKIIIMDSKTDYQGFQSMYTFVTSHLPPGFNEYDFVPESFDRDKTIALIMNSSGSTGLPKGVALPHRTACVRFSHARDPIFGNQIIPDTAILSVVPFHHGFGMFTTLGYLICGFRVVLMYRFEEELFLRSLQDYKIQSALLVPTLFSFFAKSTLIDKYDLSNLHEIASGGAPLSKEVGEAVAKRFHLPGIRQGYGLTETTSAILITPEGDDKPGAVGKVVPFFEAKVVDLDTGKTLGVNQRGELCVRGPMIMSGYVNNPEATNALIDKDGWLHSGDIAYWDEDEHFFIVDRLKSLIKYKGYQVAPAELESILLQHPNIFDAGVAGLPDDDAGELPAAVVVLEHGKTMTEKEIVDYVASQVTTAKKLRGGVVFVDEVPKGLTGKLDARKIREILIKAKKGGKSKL

Compound	composite z-score [1]	composite Z-score [2]	composite z-score [3]	composite z-score [4]	composite z-score [5]	composite z-score [6]	composite z-score [7]	composite z-score [8]	composite z-score [9]	composite z-score [10]	composite z-score [11]	composite z-score [12]	composite z-score [13]	composite z-score [14]	composite z-score [15]	composite z-score [16]	z-score [17]	composite z-score [18]	composite z-score [19]	z-score [20]
CC(C)=CCCC(C)=CCON=C1C[C@@H](O)[C@@H](O)[C@@H]2[C@@H]3C(=O)N(c4ccc(F)cc4F)C(=O)[C@@H]3CC[C@H]12	0.477	-0.356 (inactive)	0.164	-0.0662	0.514	1.31	0.402	1.24	0.812	0.629	1.33	1.21	0.631	0.333	0.705	0.256	-0.63	0.515	0.335	0.443 (inactive)
CC(=O)O[C@H]1C2=CO[C@H](C)[C@H]3[C@H]4C5=C([C@H](O)[C@H]6O[C@H]6C5=O)[C@H](OC4C)[C@@]23C(=O)[C@@H]2O[C@@H]21 (stereo not given in full)	0.767	0.719 (inactive)	0.0836	-0.0357	0.357	0.249	0.228	0.583	0.0249	-0.185	-0.497	0.121	-0.703	-0.331	-0.436	1.35	-0.837	0.0873	-0.515	-0.413 (inactive)
CC(C)CON=C1C[C@@H](O)[C@@H](O)[C@@H]2[C@@H]3C(=O)N(c4ccc(F)cc4F)C(=O)[C@@H]3CC[C@H]12	0.541	0.109 (inactive)	-0.122	-0.17	0.501	0.602	0.311	1.28	0.554	0.303	0.686	1.11	0.436	0.424	0.714	0.375	-0.229	1.13	0.221	0.819 (inactive)
COC(=O)[C@H](C)NC(=O)CCC1CC(OC(=O)NCCc2ccc(F)cc2)CC2(CCCC(COC(=O)NCCC(C)C)O2)O1 (stereo not given in full)	0.828	0.443 (inactive)	-0.0262	0.128	0.325	0.834	-0.234	0.36	0.0905	0.0934	0.959	0.168	0.0069	0.939	0.577	0.761	2.09	0.899	0.323	-0.447 (inactive)
CCOC(=O)[C@H](CC(C)C)NC(=O)CCC1CC(OC(=O)NCc2cccc3ccccc23)CC2(CCCC(COC(=O)NCCC(C)C)O2)O1 (stereo not given in full)	0.352	-0.136 (inactive)	-0.147	-0.153	0.562	0.795	-0.104	-0.0361	0.443	0.0178	-0.121	0.572	-0.394	0.123	0.364	0.92	0.652	0.606	0.0877	-0.0038 (inactive)
CCCNC(=O)OC[C@H]1O[C@H](CCON=C(C)CCN2CCc3nc(CC)c(CC)cc3C2)C=C[C@@H]1Oc1ccc(OC)cc1	0.322	0.0421 (inactive)	0.105	-0.14	-0.164	0.176	0.0186	0.285	-0.0024	0.0004	0.869	-0.476	0.512	0.564	0.248	-0.167	0.77	0.374	0.316	-0.512 (inactive)

— PubChem BioAssay
